Measurements published in PubChem BioAssay (NCI).
About 79,000 compounds went through this panel and 15% of them were active in at least one assay; those are over-represented in the sample as a whole. No stated cut-off is given here; in the data, active means growth inhibition above about 70%; inactive means the rest.

Columns and labels:
[1] = NCI Yeast Anticancer Drug Screen. Data for the rad50 strain (AID 155);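 further: 0% = growth of vehicle-only cultures of the same strain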; conditions: S. cerevisiae rad50 strain growth inhibition; at 50.0 µM; stronger effect = higher value
In short: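 A DNA repair-deficient yeast mutant serves as the test organism; compound-induced growth inhibition is calculated against vehicle-treated cells.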

[2] = NCI Yeast Anticancer Drug Screen. Data for the mec2-1 strain (AID 157); conditions: S. cerevisiae mec2-1 strain, at 50.0 µM, stronger effect = higher value
In short: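 Using mec2-1 yeast: add compound, measure growth, express inhibition versus vehicle-treated cultures.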

[3] = NCI Yeast Anticancer Drug Screen. Data for the sgs1 mgt1 strain (AID 161);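 further: 0% = growth of cultures given vehicle only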; conditions: S. cerevisiae sgs1 mgt1 strain, at 50.0 µM, stronger effect = higher value
In short: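 Yeast cells carrying a defined DNA-repair defect were exposed to test compounds. Growth inhibition was measured relative to vehicle-treated controls.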

[4] = NCI Yeast Anticancer Drug Screen. Data for the cln2 rad14 strain (AID 165);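 further: 0% = growth equal to vehicle treated cultures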; conditions: S. cerevisiae cln2 rad14 strain, at 50.0 µM, stronger effect = higher value
In short: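 Yeast strain cln2 rad14, bearing defects in cell cycle control and DNA repair, serves as the test system; values reflect growth inhibition compared with vehicle.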

[5] = NCI Yeast Anticancer Drug Screen. Data for the bub3 strain (AID 167); conditions: S. cerevisiae bub3 mutant strain, at 50.0 µM, stronger effect = higher value
In short: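 Inhibition values come from growth of compound-treated mutant yeast normalised to vehicle-treated controls.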

[6] = NCI Yeast Anticancer Drug Screen. Data for the mlh1 rad18 strain (AID 175); conditions: S. cerevisiae mlh1 rad18 strain growth inhibition; at 50.0 µM; stronger effect = higher value
In short: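 Steps: expose repair-defective yeast to compound; measure growth; express inhibition against vehicle-treated controls.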

Measured: growth inhibition

CC(C)CCC[C@@H](C)[C@H]1CC[C@H]2[C@@H]3CC[C@H]4OC(=O)CC[C@]4(C)[C@H]3CC[C@]12C
inactive: [1] -19.4% | [2] -33.9% | [3] -30.4% | [4] -2.2% | [5] -27.7% | [6] -9.85%

CCCNC(=S)NNC(N)=O
inactive: [1] 2.5% | [2] 7.35% | [3] -9.05% | [4] 6.15% | [5] -11.2% | [6] 12.2%

CCOC(=O)c1c(NC(=O)CCl)ssc1=S
inactive: [1] 15.2% | [2] 28.4% | [3] 42.5% | [4] 22.8% | [5] 4.7% | [6] 43.6%

CSc1ncc2c(C#N)c3ccccn3c(=O)c2n1
inactive: [1] 6.65% | [2] -7% | [3] 11.2% | [4] -1.5% | [5] 14.4% | [6] -17.5%

CC(O)(c1ccccc1)C1CC1 (stereo not drawn)
inactive: [1] -1.55% | [2] -29.2% | [3] -16.7% | [4] -0.65% | [5] -16.1% | [6] -4.05%

CC(C)(C)NC(NC(C)(C)C)=C(C(Cl)=C(Cl)Cl)[N+](=O)[O-]
inactive: [1] -2.1% | [2] -9.55% | [3] -6.15% | [4] 7.8% | [5] 12.7% | [6] -0.75%

COc1cc(C2C3=C(COC3=O)Oc3cc4c(cc32)OCO4)cc(OC)c1OC (stereo not drawn)
inactive: [1] -3.15% | [2] 24.1% | [3] -8.35% | [4] 14.2% | [5] -12.2% | [6] 3.5%

CCOC(=O)CC1(c2ccccc2)OC(=O)c2ccccc21 (stereo not drawn)
inactive: [1] 9.05% | [2] 13.2% | [3] 8.65% | [4] 4.75% | [5] 16.9% | [6] -11.2%

CCCN(CCC#N)C(=S)Nc1ccc(C)c(C)c1
inactive: [1] -13.1% | [2] -54.7% | [3] -3.1% | [4] -7.5% | [5] -41.6% | [6] -27.9%

CCCCCC(=O)OCCCCCO
inactive: [1] 13.7% | [2] 16.8% | [3] 21.5% | [4] 13.2% | [5] 2.6% | [6] -4.7%

CC1C(C)(C)P(=O)(OCCOP2(=O)C(C)(C)C(C)C2(C)C)C1(C)C (stereo not drawn)
inactive: [1] 35% | [2] -0.85% | [3] 22.2% | [4] -9.6% | [5] 3.75% | [6] 7.25%

O=C1CCCCCCCCCCC1
inactive: [1] -8.1% | [2] -62.7% | [3] -17.6% | [4] 15.2% | [5] -17.1% | [6] 3.1%

Cc1ccc(CNC(=O)NC(C)(C)C)cc1
inactive: [1] -3.05% | [2] -8.45% | [3] -2.65% | [4] -50.2% | [5] 1.85% | [6] 0.1%

O=C(Nc1cc(Cl)ccc1Cl)Oc1c(Cl)cc(Cl)c(Cl)c1[N+](=O)[O-]
inactive: [1] 10.2% | [2] -37.1% | [3] 29.1% | [4] -33.8% | [5] -0.55% | [6] 15.8%

Cc1ccc(Cl)c(NC(=O)COc2ccc(Cl)cc2)c1
inactive: [1] -1.2% | [2] 28.3% | [3] 22.3% | [4] -6.6% | [5] 32.7% | [6] 26.4%

O=c1nc2sc3ccccc3c(=O)n2[nH]1
inactive: [1] -39.6% | [2] -42% | [3] -2.85% | [4] 6.85% | [5] -12.2% | [6] -28.8%

OC1(C#Cc2ccccc2)c2ccccc2C(O)(C#Cc2ccccc2)c2ccccc21 (stereo not drawn)
inactive: [1] 9.95% | [2] -11.8% | [3] 1.6% | [4] 14.1% | [5] -10.3% | [6] 10.1%

CCOP(=O)(OCC)c1nc(Cl)nc(Cl)c1SC(F)(F)F
inactive: [1] 33.3% | [2] 11.3% | [3] 14.5% | [4] 13.2% | [5] -4.4% | [6] 25.2%

COC(=O)CC1C=CC(OC)[C@@]2(C)C(=O)C(OC)=CC(=O)[C@@H]12 (stereo partly drawn)
inactive: [1] 8.7% | [2] -15.1% | [3] -11.4% | [4] 19.6% | [5] 2.4% | [6] -3.45%

O=C1OCCN1N1C(=O)CC2(CCN(Cc3ccccc3)CC2)C1=O
inactive: [1] -10.8% | [2] 3% | [3] -0.95% | [4] 1.15% | [5] 0.25% | [6] -17.8%

C=CC(C)(C)c1c2c(c(O)c3c(=O)c4ccc(O)c(O)c4oc13)C=CC(C)(C)O2
inactive: [1] -12.2% | [2] -12% | [3] 3.35% | [4] -5.2% | [5] -7.7% | [6] -4.05%

CC(C)=CC1CC(=O)C1(C)Sc1ccccc1 (stereo not drawn)
inactive: [1] 26.9% | [2] -1.5% | [3] 24.2% | [4] 12.9% | [5] 4.7% | [6] 2.95%

c1ccc(SC2(Sc3ccccc3)CCCC2)cc1
inactive: [1] -9.15% | [2] -22.1% | [3] -12.2% | [4] -0.5% | [5] -24.6% | [6] -17.4%

CCSC(SCC)C(NC(C)=O)C(OC(C)=O)C(OC(C)=O)C(COC(C)=O)OC(C)=O (stereo not drawn)
inactive: [1] 23.4% | [2] -3.25% | [3] -0.2% | [4] 8.25% | [5] -2.7% | [6] 10.6%

Cn1c(=O)c2[nH]c(/N=N/N3CCN(CCO)CC3)nc2n(C)c1=O
inactive: [1] 20.1% | [2] -14.8% | [3] 6.95% | [4] -34% | [5] -45.6% | [6] 9.35%

C=C(CN(C)C)C(=O)c1ccc(C(=O)C(=C)CN(C)C)cc1
inactive: [1] -1.4% | [2] 6.85% | [3] 2.2% | [4] -2.15% | [5] 0.65% | [6] 6.4%

NC(=S)c1ccccn1
inactive: [1] 18.6% | [2] 11.4% | [3] 32.8% | [4] -22.5% | [5] 2.4% | [6] 26.9%

Cc1c(O)c2ccc3ccccc3c2oc1=O
inactive: [1] 5.4% | [2] 5.75% | [3] -7.05% | [4] -37.4% | [5] -47.4% | [6] -6.4%

Cc1ccc(SCC(CF)OCn2cc(F)c(=O)[nH]c2=O)cc1 (stereo not drawn)
inactive: [1] -7.85% | [2] -13% | [3] -12.2% | [4] -22.2% | [5] 1.95% | [6] -8.05%

CC(C)CC(NC(=O)COc1cc(Cl)ccc1Cl)C(=O)O (stereo not drawn)
inactive: [1] -4.3% | [2] 19.2% | [3] 6.3% | [4] -18.6% | [5] -3.25% | [6] -40.4%

COc1ccc(/C(Cl)=C(\C=O)c2ccc(OC)c(OC)c2)cc1OC
inactive: [1] 21.9% | [2] 4.5% | [3] -0.3% | [4] -17.1% | [5] -3% | [6] -13.1%

CN(C)CCNC(=O)c1cccc2c1Oc1cccc([N+](=O)[O-])c1O2
inactive: [1] -12.7% | [2] -14.1% | [3] -9.85% | [4] 14.4% | [5] -12.1% | [6] -34.3%

C=C(C)C1Cc2c(cc(O)c3c(=O)c4c(oc23)C(O)Oc2cc(OC)c(OC)cc2-4)O1 (stereo not drawn)
inactive: [1] 9.15% | [2] -0.95% | [3] 0.9% | [4] -3.85% | [5] 2.85% | [6] 16.9%

CCn1c(C)[n+](CCCOS(=O)(=O)[O-])c2ccccc21
inactive: [1] 2.6% | [2] -19.1% | [3] -14.4% | [4] 4.1% | [5] 4.6% | [6] -6.05%

Clc1nc(C(Cl)Cl)nc2ccccc12
inactive: [1] 9.65% | [2] 10.8% | [3] 14.2% | [4] 2.9% | [5] 16.1% | [6] 12.4%

CCOc1cc2c(cc1C(C)c1ccc(OCc3ccccc3)c(OC)c1)OCO2 (stereo not drawn)
inactive: [1] 18.8% | [2] -6.7% | [3] -5.35% | [4] 11.7% | [5] -2.05% | [6] 1.75%

COc1cc(C(C#N)NNc2nc(C)cc(=O)[nH]2)cc(OC)c1OC (stereo not drawn)
inactive: [1] -25.6% | [2] -2.75% | [3] -31.1% | [4] -5.35% | [5] -23.9% | [6] -12.9%

CC(=O)c1c(-c2nc(=S)[nH]c(C)c2C(C)=O)nc(=S)[nH]c1C
inactive: [1] 15.1% | [2] 9.95% | [3] 6.3% | [4] 0.45% | [5] -1.45% | [6] 16.8%
